The values below come from PMC4081100, “A DNA-binding-site landscape and regulatory network analysis for NAC transcription factors in Arabidopsis thaliana”.

What all share (experiment): universal protein binding microarray (PBM); transcription factors of Arabidopsis thaliana; high values mean tight binding
Conditions in all cases: protein: recombinant; tags: GST; chain copies: 2; dsDNA, one strand shown

The target of assay [1] is T1, GST-ANAC092(1-176) (Arabidopsis thaliana, UniProt Q9FKA0 1-176).
T1 sequence: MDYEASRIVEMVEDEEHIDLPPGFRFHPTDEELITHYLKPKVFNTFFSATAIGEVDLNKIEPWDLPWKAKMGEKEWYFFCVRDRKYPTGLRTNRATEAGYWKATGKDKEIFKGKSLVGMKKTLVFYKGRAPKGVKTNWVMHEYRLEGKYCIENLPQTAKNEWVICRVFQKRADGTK
In a few lines:
(§1)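 Protein amounts were determined by A280 or anti-GST western blot after glutathione–Sepharose 4B purification of GST-tagged proteins induced in cells, with zinc acetate included for zinc-finger proteins. Duplicate runs at 200 to 500 nM final were done on custom all-10-mer Agilent 4 × 180K arrays made double-stranded by primer extension. The normalised enrichment score (E-score) over gapped and ungapped 8-mers is the measure of binding.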

Assay [2] addresses GST-NTL6(1-168) (Arabidopsis thaliana, UniProt Q9SCK6 1-168). In outline:
as §1

The target of assay [3] is T2, GST-ANAC019 NAC domain (Arabidopsis thaliana, UniProt Q9C932 14-162).
T2 sequence: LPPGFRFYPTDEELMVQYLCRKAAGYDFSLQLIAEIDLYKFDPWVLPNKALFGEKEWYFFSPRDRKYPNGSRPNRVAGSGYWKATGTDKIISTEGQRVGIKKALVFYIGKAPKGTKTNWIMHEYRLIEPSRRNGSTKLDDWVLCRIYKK
In a few lines:
as §1

Assay [4] addresses T3, GST-ANAC055(1-171) (Arabidopsis thaliana, UniProt Q9LDY8 1-171).
T3 sequence: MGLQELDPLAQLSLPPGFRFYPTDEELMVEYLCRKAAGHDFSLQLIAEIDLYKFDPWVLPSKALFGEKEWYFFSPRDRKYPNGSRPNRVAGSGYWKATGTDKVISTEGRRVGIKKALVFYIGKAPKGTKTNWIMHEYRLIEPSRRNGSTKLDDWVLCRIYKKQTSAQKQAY
In a few lines: as §1

Assay [5] has as its target T4, GST-ATAF1 NAC domain (Arabidopsis thaliana, UniProt Q39013 7-158).
T4 sequence: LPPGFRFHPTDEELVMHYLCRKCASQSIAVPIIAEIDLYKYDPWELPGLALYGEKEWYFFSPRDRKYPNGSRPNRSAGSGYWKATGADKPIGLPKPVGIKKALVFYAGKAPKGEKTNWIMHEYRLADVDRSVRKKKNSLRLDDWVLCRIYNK
In a few lines:
as §1

Assay [6] has as its target T5, GST-ANAC092(1-285) full length (Arabidopsis thaliana, UniProt Q9FKA0 1-285).
T5 sequence: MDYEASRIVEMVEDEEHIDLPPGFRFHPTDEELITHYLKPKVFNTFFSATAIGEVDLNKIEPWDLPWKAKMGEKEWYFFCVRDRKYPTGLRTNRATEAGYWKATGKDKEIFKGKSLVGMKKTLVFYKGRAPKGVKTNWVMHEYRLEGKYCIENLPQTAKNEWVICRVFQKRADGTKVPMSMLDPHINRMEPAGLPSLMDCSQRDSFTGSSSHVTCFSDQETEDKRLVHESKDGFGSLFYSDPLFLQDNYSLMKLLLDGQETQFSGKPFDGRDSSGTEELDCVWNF
In outline:
as §1

Assay [7] addresses T6, GST-NAP(1-166) (Arabidopsis thaliana, UniProt O49255 1-166).
T6 sequence: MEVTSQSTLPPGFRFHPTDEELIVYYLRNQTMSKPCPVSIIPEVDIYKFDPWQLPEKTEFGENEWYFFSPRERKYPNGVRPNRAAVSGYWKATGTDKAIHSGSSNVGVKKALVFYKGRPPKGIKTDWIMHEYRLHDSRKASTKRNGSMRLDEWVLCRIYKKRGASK
In a few lines: as §1

Assay [8] deals with T7, GST-NST2(1-184) (Arabidopsis thaliana, UniProt Q9M274 1-184).
T7 sequence: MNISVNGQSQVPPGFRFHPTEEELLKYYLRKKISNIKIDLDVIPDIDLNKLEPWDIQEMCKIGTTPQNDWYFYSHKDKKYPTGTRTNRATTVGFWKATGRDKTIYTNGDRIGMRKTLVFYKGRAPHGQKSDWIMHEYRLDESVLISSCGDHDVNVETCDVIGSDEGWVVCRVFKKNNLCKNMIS
In outline:
as §1

For assay [9], the target named is T8, GST-NTL8 NAC domain (Arabidopsis thaliana, UniProt Q9XIN7 14-156).
T8 sequence: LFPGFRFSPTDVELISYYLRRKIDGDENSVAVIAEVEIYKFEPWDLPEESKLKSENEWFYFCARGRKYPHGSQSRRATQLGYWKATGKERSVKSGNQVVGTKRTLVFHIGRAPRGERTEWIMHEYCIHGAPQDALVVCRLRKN
In outline:
as §1

The target of assay [10] is T9, GST-SND1(1-203) (Arabidopsis thaliana, UniProt Q9LPI7 1-203).
T9 sequence: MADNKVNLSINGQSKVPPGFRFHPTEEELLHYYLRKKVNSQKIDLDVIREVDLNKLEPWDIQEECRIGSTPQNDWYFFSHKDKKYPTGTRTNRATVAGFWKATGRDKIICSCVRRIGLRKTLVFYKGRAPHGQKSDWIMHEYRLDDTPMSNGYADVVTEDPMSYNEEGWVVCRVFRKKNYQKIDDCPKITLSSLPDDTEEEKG
In outline: as §1

For assay [11], the target named is T10, GST-VND3 NAC domain (Arabidopsis thaliana, UniProt Q9FH59 12-162).
T10 sequence: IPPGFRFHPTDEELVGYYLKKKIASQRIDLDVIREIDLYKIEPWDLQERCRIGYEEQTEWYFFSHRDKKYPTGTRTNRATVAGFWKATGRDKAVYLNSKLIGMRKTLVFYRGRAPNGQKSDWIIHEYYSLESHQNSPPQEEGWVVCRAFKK
In a few lines: as §1

Assay [12] has as its target T11, GST-VND7 NAC domain (Arabidopsis thaliana, UniProt Q9C8W9 9-158).
T11 sequence: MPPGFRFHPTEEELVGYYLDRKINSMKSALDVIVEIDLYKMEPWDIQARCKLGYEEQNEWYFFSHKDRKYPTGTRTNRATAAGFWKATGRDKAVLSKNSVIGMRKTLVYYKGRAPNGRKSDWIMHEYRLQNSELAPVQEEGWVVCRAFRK
In outline: as §1

Chain of GST-NTL6(1-168) (Q9SCK6 1-168): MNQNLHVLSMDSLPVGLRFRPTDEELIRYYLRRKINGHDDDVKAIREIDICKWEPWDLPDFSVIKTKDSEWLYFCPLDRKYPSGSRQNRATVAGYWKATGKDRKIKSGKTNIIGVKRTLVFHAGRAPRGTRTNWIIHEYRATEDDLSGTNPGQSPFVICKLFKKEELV

Turning to AACGTAAG, the binding signal in [1] was 0.32 E-score; in assay [2], 0.196 E-score; in [3], 0.132 E-score; in [4] it was 0.213 E-score; in [5] it was 0.255 E-score; in assay [6], 0.366 E-score. Besides, the binding signal in [7] is 0.204 E-score; in [8], 0.262 E-score; in assay [9], 0.124 E-score; in assay [10], 0.436 E-score; in assay [11], 0.289 E-score; in assay [12] it was 0.226 E-score.
In the case of AACACGCC, the binding signal in assay [1] came to 0.391 E-score; in assay [2] it was 0.094 E-score; in assay [3], 0.238 E-score; in [4], 0.253 E-score; in assay [5], 0.0901 E-score; in assay [6] it was 0.431 E-score. The binding signal in [7] stood at 0.184 E-score; in [8], 0.144 E-score; in [10] it was 0.144 E-score; in [11], 0.1 E-score; in [12], 0.0653 E-score.
As to GTAAGAAA, the binding signal was 0.296 E-score in assay [1]; 0.422 E-score in [2]; 0.224 E-score in assay [3]; 0.206 E-score in [4]; 0.311 E-score in [5]; 0.332 E-score in assay [6]. Further, the binding signal came to 0.101 E-score in assay [7]; 0.289 E-score in assay [8]; 0.214 E-score in [9]; 0.303 E-score in assay [10]; 0.16 E-score in [11]; 0.19 E-score in assay [12].
Regarding GTGACGTA, the binding signal in assay [1] turned out to be 0.447 E-score; in [2] it was 0.0989 E-score; in [3], 0.375 E-score; in [4] it was 0.36 E-score; in assay [5] it was 0.39 E-score; in assay [6], 0.452 E-score. Further, the binding signal in assay [7] was 0.417 E-score; in assay [8] it was 0.311 E-score; in [10] it was 0.467 E-score; in [11], 0.365 E-score; in [12], 0.413 E-score.
On to ACACGCTA, for which the binding signal in [1] came to 0.484 E-score; in assay [2] it was 0.0935 E-score; in assay [3], 0.16 E-score; in assay [4], 0.193 E-score; in assay [5], 0.116 E-score; in [6], 0.49 E-score. Further, the binding signal in [7] was 0.194 E-score; in assay [8], 0.4 E-score; in assay [10], 0.438 E-score; in assay [11], 0.079 E-score; in assay [12] it was 0.104 E-score.
In the case of TTACTCAA, the binding signal amounted to 0.345 E-score in [1]; 0.078 E-score in [2]; 0.0697 E-score in [3]; 0.0741 E-score in assay [4]; 0.223 E-score in assay [5]; 0.359 E-score in [6]. For the same sequence, the binding signal came to 0.0501 E-score in [7]; 0.247 E-score in [8]; 0.0629 E-score in assay [9]; 0.445 E-score in assay [10]; 0.165 E-score in assay [11]; 0.126 E-score in assay [12].
Take ACGTAAGC: the binding signal in [1] amounted to 0.42 E-score; in assay [2], 0.133 E-score; in [3], 0.453 E-score; in [4] it was 0.406 E-score; in assay [5] it was 0.352 E-score; in [6] it was 0.449 E-score. In addition, the binding signal in assay [7] stood at 0.428 E-score; in [8], 0.298 E-score; in assay [9] it was 0.205 E-score; in assay [10], 0.368 E-score; in [11], 0.437 E-score; in [12], 0.431 E-score.
On to AAGTAAAG, for which the binding signal was 0.275 E-score in assay [1]; 0.432 E-score in assay [2]; 0.107 E-score in assay [3]; 0.168 E-score in assay [4]; 0.189 E-score in [5]; 0.32 E-score in assay [6]. Also, the binding signal in assay [7] was 0.0549 E-score; in assay [8], 0.265 E-score; in assay [9] it was 0.27 E-score; in assay [10] it was 0.328 E-score; in assay [11] it was 0.175 E-score; in assay [12], 0.181 E-score.
Take TACGTTAA: the binding signal is 0.43 E-score in assay [1]; 0.14 E-score in assay [2]; 0.0653 E-score in assay [3]; 0.154 E-score in assay [4]; 0.243 E-score in assay [5]; 0.432 E-score in assay [6]. Besides, the binding signal came to 0.12 E-score in assay [7]; 0.321 E-score in [8]; 0.462 E-score in [10]; 0.249 E-score in [11]; 0.173 E-score in assay [12].
Turning to ACGTAATC, the binding signal in [1] is 0.464 E-score; in [2] it was 0.0901 E-score; in assay [3], 0.453 E-score; in assay [4], 0.411 E-score; in assay [5], 0.38 E-score; in assay [6] it was 0.462 E-score. Moreover, the binding signal in [7] was found to be 0.443 E-score; in [8], 0.356 E-score; in assay [10] it was 0.424 E-score; in [11], 0.427 E-score; in [12] it was 0.44 E-score.
For AACACGCT, the binding signal in assay [1] amounted to 0.416 E-score; in [2] it was 0.134 E-score; in [3], 0.185 E-score; in assay [4], 0.236 E-score; in assay [5] it was 0.174 E-score; in assay [6] it was 0.431 E-score. In addition, the binding signal was 0.2 E-score in assay [7]; 0.3 E-score in assay [8]; 0.227 E-score in assay [10]; 0.0943 E-score in assay [11]; 0.142 E-score in [12].
On to AATACGCA, for which the binding signal came out at 0.411 E-score in assay [1]; 0.109 E-score in assay [2]; 0.196 E-score in assay [3]; 0.293 E-score in assay [4]; 0.142 E-score in [5]; 0.431 E-score in assay [6]. The binding signal in assay [7] turned out to be 0.221 E-score; in assay [8], 0.206 E-score; in assay [10], 0.356 E-score; in assay [11] it was 0.314 E-score; in [12], 0.259 E-score.
For the sequence ACACACGC, the binding signal in assay [1] worked out at 0.37 E-score; in [2], 0.0666 E-score; in assay [3], 0.169 E-score; in [4] it was 0.199 E-score; in [5], 0.135 E-score; in assay [6], 0.423 E-score. The binding signal in assay [7] amounted to 0.0855 E-score; in assay [8], 0.221 E-score; in assay [10], 0.221 E-score; in [11] it was 0.198 E-score; in assay [12] it was 0.213 E-score.
As to CACGAAAC, the binding signal in [1] was 0.425 E-score; in assay [2], 0.112 E-score; in [3], 0.358 E-score; in assay [4] it was 0.343 E-score; in assay [5] it was 0.261 E-score; in assay [6], 0.452 E-score. Besides, the binding signal came to 0.208 E-score in assay [7]; 0.224 E-score in [8]; 0.137 E-score in [9]; 0.177 E-score in [10]; 0.326 E-score in [11]; 0.246 E-score in [12].
